Screening data from PubChem.
Shown are actives, neighbours in structure and some others; about 2.1% of the full set was active somewhere.
FUS yeast rescue = qHTS for Suppressors of FUS Proteinopathy: Primary screen using FUS-linked yeast assay; S. cerevisiae FUS-expressing, growth rescue, OD600, 24 h; hit rate 0.24% among 390,000; Potency, µM (titrated, usually from 76.6 µM), hits mostly activators; AID 1347120, 2019;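 note: plate controls were DMSO vehicle for no effect and reference control for full effect; nearly all actives have a fitted effect of over 55% in size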
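Absorbance at 600 nm, taken 24hr after compound addition, measured rescue of FUS-yeast growth at 30C. Induction used 2% galactose with seeding at OD 0.005. Controls: CP55940 from 92uM final, DMSO only.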
TDP43 rescue = qHTS of TDP-43 Inhibitors. hit rate 1.8% among 410,000. TDP-43 expressing yeast growth rescue, BacTiter-Glo, 24 h. Potency, µM (titrated, usually from 46.1 µM), for inactives: at the top dose growth rescue (activation), most hits filed as activators. AID 652104, 2013; note: % of control where 0% means no effect; nearly all actives have a fitted effect of over 50% in size
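Luminescence from BacTiter-Glo reports growth of TDP-43-expressing yeast after 24 hr at 30 deg C with compound. Cells were raffinose-pregrown to mid-log, then seeded in galactose medium at OD600=0.02.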
aSyn yeast inh = qHTS of alpha-syn Inhibitors; Yeast expressing alpha-synuclein, growth rescue, BacTiter-Glo, 24 h; Potency, µM (series often up to 46.1 µM), for the others: at the top dose growth rescue (activation), most hits filed as activators; hit rate 0.14% among 370,000; AID 652106, 2013; note: % of control where 0% means no effect; nearly all actives have a fitted effect of over 65% in size
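Screening used galactose-induced yeast with toxic alpha-synuclein levels, exposed to compound for 24 hr at 30 deg C. Cell growth, read with BacTiter-Glo luminescence, gave the measured signal.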
Abeta yeast res = qHTS for compounds that reverse cellular toxicity of Amyloid beta (A-beta) peptide in yeast: Primary Screen | Potency, µM (top dose mostly 46.1 µM), hits mostly activators | AID 1347071, 2019 | hit rate 0.063% among 410,000 | yeast expressing A-beta42, growth rescue, OD600, 48 h; response scale: 0% DMSO, 100% iron-clioquinol control; note: nearly all actives have a fitted effect of over 55% in size
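Growth rescue measured by 600 nm absorbance after 48 h yeast culture at 30 C with compound. Values normalized between DMSO and an equimolar ferric chloride plus clioquinol control.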
* hit, by the source's call; i = inactive; ? = inconclusive; . = no result shown. Calls come from the whole dose curve; as a rule, active = well fitted curve in the direction sought with a large enough effect; inconclusive = small, poorly fitted or top-dose-only effect, or another doubt; inactive = no such curve, though single readings can be large; an effect the other way counts as inactive or inconclusive. Potency is the fitted concentration of half-maximal effect.

SMILES	FUS yeast rescue	TDP43 rescue	aSyn yeast inh	Abeta yeast res
COCCNC(=O)c1c(N)n(CCC2=CCCCC2)c2nc3ccccc3nc12	39.8µM*	?	-51.7%	i
O=C(NCCSc1c[nH]c2ccccc12)c1ccc(Cl)cc1	i	-9.5%	.	i
CCCCN1C(=O)N2Cc3cc(OC)ccc3C2CS1(=O)=O (stereo not given)	i	.	.	.
Cc1ccc(Nc2nnc(-c3ccc(C)c(S(=O)(=O)N4CCN(C)CC4)c3)c3ccccc23)c(C)c1	i	19.1%	.	i
Cc1cc(S(=O)(=O)Nc2noc3ccccc23)ccc1F	i	11.2µM*	-22.3%	i
CCc1ccc(CCNC(=O)OCCCN2CCC3(CCC(c4ccccc4)CC3)C2=O)cc1 (stereo not given)	i	.	.	.
Oc1cccc(Nc2ccccc2)c1	i	12.6µM*	12.7%	i
C#CCOc1c(Cl)cc(/C=C2/C(=O)ON=C2C)cc1OCC	i	17.8µM*	5.2%	i
CC[n+]1c(/C=C/C=C/N(C(C)=O)c2ccccc2)sc2ccccc21	17.8µM*	-22.1%	-5.1%	i
COc1ccc(N=Nc2nc3ccc(Br)cc3n2C)cc1	i	12.6µM*	-15.3%	i
Cc1ccc(S(=O)Cc2nc(-c3ccc(C(=O)NC(C)c4ccccc4)cc3)oc2C)cc1 (stereo not given)	i	-21.6%	.	i
CCc1ccc(Oc2c(Cl)cnn(-c3ccc(C)cc3)c2=O)cc1	i	.	.	.
CN(Cc1ccccc1)S(=O)(=O)c1cc(Br)cc2c1N(C(=O)C1CC1)CC2	i	4.2%	.	i
O=C(Nc1ccc(F)c(Cl)c1)c1cc(C2CCCN(C(=O)CCc3ccccc3)C2)on1 (stereo not given)	i	28.2µM*	1.1%	i
O=c1cc(-c2c(O)c3ccccc3n(Cc3ccccc3)c2=O)[nH][nH]1	?	-3.4%	2.9%	i
O=C(NC1CCCCN(Cc2cccc(F)c2)C1=O)c1ccc(F)cc1 (stereo not given)	i	.	.	.
COc1cc(C(=O)NC(=S)Nc2ccccc2N2CCOCC2)cc(OC)c1OC	i	-24.3%	-12.7%	i
Cc1cc(F)ccc1S(=O)(=O)Nc1ccc2oc3c(c2c1)CC(C)CC3 (stereo not given)	i	35.5µM*	.	i
O=C(NC1CCCCC1)c1ccc(CSc2nc3cccnc3n2Cc2cccc(F)c2)cc1	i	-3.5%	.	i
C#CCOCCOCCOCCNc1nc(N2CCN(C(=O)CCCCCCCCCCNC(=O)[C@@H](CCSC)n3cc(CCO)nn3)CC2)nc(N2CCN(C(=O)CCCCCCCCCCNC(=O)[C@H](CCCN=C(N)N)n3cc(C[C@@H](C)CC)nn3)CC2)n1	10µM*	-0.7%	-49.8%	i
COc1ccc(C(O)c2nc(-c3ccc(Cl)cc3)cs2)cc1 (stereo not given)	i	?	11.2µM*	?
Fc1ccc(NCc2cccn2-c2nnc(N3CCOCC3)s2)cc1	i	26.3%	25.7%	i
O=[N+]([O-])c1ccc(O/N=[N+](\[O-])N2CCCCC2)c([N+](=O)[O-])c1	.	.	-80.8%	.
C=CCN1C(=O)[C@H](CC(=O)N2CCCCC2)[C@@]2(C(=O)OCC)CCCC=C12	i	.	.	.
C[C@H](CO)N1C[C@H](C)[C@@H](CN(C)C(=O)Nc2ccc(C(F)(F)F)cc2)Oc2ccc(NC(=O)Nc3ccc(C(F)(F)F)cc3)cc2C1=O	?	?	2.4%	i
SMILES	FUS yeast rescue	TDP43 rescue	aSyn yeast inh	Abeta yeast res
O=C(/C=C/c1c(F)cccc1Cl)N1CCc2ccccc2C1	i	7.94µM*	?	i
COc1ccc(CCNC(=O)c2ccc3c(Cl)c4c(nc3c2)CCCC4)c(OC)c1	i	35.5µM*	.	i
COc1ccc(OCC(=O)Nc2ccccc2N2CCN(C)CC2)cc1	i	12.2%	-4.8%	i
COc1ccc(CCNC(=O)c2ccc3c(c2)ncn3C2CCCCC2)cc1	i	.	.	.
COc1cccc(CNC(=O)C2CCN(c3nc(OC)nc(OC)n3)CC2)c1	i	.	.	.
Cn1c(SCc2ccccc2Cl)nnc1-c1cnccn1	i	11.2µM*	-0.9%	i
Cc1ccc(C)c(S(=O)(=O)N2C(=S)NC(=O)C2C(C)C)c1 (stereo not given)	i	35.5µM*	11.9%	i
O=C1C=C(c2cccc(Cl)c2)C[C@@H](c2ccc(Cl)cc2)C1	?	0.0%	3.0%	i
CC(C)c1ccc([C@@H]2O[C@H](CCc3ccccc3)Cc3[nH][nH]c(=O)c32)cc1	?	15.8µM*	1.5%	i
CCc1ccccc1NC(=O)c1cnc(N2CCCCC2)c2ccccc12	i	-4.8%	.	i
COc1cc(-c2cc(OC)c3c(C)oc(C)c3c(=O)c2)ccc1OC(=O)c1ccccc1C	?	20µM*	.	i
